This passage reports residual activity results from ChEMBL document CHEMBL2218924, “A broad activity screen in support of a chemogenomic map for kinase signalling research and drug discovery” (Biochem J, 2013).

The target of assay [1] is T1, TGF-beta receptor type-1 (Homo sapiens) (UniProt P36897).
T1 sequence (whole entry): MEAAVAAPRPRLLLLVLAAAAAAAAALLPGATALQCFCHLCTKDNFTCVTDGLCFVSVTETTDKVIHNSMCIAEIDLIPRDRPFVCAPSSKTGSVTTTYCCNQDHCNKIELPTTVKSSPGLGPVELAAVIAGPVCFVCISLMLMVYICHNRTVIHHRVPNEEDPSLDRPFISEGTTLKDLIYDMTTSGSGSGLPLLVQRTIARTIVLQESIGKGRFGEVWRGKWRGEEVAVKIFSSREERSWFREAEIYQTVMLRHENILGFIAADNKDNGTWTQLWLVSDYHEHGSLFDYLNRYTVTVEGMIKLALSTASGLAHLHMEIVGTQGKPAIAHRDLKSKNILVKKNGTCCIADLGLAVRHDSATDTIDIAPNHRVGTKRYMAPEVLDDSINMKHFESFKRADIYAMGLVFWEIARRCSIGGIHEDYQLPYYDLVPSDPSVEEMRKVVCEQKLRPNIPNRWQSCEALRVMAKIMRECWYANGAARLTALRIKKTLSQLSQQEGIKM
The settings on record: at 1 µM.

Assay [2] deals with T1, TGF-beta receptor type-1 (Homo sapiens). To be noted: at 10 µM.
For assay [3], the target named is Insulin-like growth factor 1 receptor (Homo sapiens) (UniProt P08069). To be noted: at 1 µM.
For assay [4] the target is unchanged. The settings on record: at 10 µM.
Assay [5] concerns the target T2, Inhibitor of nuclear factor kappa-B kinase subunit alpha (Homo sapiens) (UniProt O15111).
T2 sequence (whole entry): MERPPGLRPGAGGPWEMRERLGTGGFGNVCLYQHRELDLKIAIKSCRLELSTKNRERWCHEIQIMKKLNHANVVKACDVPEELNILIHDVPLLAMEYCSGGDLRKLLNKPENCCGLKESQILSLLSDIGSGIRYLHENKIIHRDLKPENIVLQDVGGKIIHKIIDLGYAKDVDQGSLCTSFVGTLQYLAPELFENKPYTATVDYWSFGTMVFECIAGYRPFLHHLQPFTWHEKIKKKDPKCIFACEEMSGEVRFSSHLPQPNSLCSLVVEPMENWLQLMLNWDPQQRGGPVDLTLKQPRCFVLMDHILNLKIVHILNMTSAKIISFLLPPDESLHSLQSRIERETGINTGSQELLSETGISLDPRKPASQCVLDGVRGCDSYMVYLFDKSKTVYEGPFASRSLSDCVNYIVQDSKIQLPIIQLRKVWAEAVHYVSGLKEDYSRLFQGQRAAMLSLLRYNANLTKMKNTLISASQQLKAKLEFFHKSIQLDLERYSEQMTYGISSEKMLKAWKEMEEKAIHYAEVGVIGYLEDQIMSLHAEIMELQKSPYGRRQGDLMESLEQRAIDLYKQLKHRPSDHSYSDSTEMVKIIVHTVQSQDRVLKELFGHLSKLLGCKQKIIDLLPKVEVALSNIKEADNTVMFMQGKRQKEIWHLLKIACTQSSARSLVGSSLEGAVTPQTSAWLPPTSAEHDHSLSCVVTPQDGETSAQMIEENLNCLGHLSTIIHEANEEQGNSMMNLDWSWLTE
To be noted: at 1 µM.

The target of assay [6] is T2, Inhibitor of nuclear factor kappa-B kinase subunit alpha (Homo sapiens). To be noted: at 10 µM.
Assay [7] deals with T3, Inhibitor of nuclear factor kappa-B kinase subunit beta (Homo sapiens) (UniProt O14920).
T3 sequence (whole entry): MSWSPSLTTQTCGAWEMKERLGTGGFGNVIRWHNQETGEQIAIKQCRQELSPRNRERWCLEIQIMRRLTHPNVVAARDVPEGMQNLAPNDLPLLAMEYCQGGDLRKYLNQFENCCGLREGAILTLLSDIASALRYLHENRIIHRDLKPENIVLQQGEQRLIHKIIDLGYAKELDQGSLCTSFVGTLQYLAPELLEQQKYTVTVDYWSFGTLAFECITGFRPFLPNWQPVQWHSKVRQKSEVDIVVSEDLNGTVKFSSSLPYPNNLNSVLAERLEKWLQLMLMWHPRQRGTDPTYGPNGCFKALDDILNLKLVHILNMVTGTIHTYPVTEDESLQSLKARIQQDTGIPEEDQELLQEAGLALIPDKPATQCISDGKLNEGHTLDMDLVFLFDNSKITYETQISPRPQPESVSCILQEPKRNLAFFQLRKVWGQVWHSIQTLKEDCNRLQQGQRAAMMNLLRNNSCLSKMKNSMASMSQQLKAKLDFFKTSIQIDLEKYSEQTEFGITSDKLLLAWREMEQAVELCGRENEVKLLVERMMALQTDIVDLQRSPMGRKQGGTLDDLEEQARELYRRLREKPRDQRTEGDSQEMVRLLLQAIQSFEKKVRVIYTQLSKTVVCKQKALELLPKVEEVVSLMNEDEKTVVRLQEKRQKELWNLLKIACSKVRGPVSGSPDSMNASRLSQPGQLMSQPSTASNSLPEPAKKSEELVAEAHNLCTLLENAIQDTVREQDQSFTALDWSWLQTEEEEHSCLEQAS
The settings on record: at 1 µM.

Assay [8] concerns the target T3, Inhibitor of nuclear factor kappa-B kinase subunit beta (Homo sapiens). The settings on record: at 10 µM.
The target of assay [9] is Insulin receptor (Homo sapiens) (UniProt P06213). The settings on record: at 1 µM.
Insulin receptor (Homo sapiens), sequence (P06213 28-758 limits assumed): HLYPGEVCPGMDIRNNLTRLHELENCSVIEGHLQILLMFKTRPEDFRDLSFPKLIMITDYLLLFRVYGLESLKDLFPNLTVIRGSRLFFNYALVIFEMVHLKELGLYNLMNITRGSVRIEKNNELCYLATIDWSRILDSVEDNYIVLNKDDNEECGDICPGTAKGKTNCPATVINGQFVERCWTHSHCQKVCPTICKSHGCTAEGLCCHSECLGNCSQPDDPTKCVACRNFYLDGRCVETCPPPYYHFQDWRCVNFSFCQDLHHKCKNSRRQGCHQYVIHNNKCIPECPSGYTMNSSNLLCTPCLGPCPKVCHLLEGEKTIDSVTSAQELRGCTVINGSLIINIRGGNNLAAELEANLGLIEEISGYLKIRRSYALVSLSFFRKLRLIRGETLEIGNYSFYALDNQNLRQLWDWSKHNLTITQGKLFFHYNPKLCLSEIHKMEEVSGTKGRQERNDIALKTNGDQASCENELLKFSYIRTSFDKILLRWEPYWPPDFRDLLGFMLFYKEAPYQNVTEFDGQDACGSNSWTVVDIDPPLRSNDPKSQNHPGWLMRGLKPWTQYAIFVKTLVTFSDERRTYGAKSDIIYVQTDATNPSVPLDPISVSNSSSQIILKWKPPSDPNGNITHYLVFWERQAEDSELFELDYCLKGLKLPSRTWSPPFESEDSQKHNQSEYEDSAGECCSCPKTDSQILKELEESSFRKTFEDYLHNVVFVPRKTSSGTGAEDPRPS
Insulin receptor (Homo sapiens), sequence (P06213 763-1382 limits assumed): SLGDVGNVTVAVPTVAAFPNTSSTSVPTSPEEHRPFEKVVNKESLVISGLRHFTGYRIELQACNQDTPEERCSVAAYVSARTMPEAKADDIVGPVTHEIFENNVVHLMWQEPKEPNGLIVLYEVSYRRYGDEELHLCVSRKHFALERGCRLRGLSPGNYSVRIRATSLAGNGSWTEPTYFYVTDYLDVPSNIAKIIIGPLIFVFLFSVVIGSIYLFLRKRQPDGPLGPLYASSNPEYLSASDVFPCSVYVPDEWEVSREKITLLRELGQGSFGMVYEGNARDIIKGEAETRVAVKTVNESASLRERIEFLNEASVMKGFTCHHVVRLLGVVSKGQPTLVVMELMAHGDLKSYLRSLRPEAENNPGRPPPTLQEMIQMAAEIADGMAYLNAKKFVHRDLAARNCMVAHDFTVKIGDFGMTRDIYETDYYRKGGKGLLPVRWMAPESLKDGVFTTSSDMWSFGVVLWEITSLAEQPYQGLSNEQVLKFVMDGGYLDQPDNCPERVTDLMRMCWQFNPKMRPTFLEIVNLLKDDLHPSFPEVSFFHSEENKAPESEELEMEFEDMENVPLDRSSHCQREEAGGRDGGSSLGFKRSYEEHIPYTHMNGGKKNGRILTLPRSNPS

Insulin-like growth factor 1 receptor (Homo sapiens), sequence (P08069 31-736 limits assumed): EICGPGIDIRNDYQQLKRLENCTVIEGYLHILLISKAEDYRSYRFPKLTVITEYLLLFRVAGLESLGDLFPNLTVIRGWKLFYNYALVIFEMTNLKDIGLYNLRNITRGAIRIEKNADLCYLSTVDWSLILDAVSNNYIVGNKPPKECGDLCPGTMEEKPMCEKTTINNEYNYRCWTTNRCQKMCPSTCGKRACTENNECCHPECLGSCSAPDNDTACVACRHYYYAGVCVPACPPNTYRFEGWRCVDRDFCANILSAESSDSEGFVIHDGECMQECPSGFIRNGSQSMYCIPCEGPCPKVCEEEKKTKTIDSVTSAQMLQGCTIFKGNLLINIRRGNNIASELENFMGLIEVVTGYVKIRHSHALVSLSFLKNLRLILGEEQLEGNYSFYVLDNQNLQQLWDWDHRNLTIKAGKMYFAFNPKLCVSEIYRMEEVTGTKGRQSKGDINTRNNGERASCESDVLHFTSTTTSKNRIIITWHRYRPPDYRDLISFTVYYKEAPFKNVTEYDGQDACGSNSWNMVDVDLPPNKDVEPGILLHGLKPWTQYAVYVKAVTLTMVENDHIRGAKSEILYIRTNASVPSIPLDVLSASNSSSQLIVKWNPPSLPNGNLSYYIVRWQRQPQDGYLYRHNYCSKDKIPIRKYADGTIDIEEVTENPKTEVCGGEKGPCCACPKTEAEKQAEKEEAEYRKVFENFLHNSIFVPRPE
Insulin-like growth factor 1 receptor (Homo sapiens), sequence (P08069 741-1367 limits assumed): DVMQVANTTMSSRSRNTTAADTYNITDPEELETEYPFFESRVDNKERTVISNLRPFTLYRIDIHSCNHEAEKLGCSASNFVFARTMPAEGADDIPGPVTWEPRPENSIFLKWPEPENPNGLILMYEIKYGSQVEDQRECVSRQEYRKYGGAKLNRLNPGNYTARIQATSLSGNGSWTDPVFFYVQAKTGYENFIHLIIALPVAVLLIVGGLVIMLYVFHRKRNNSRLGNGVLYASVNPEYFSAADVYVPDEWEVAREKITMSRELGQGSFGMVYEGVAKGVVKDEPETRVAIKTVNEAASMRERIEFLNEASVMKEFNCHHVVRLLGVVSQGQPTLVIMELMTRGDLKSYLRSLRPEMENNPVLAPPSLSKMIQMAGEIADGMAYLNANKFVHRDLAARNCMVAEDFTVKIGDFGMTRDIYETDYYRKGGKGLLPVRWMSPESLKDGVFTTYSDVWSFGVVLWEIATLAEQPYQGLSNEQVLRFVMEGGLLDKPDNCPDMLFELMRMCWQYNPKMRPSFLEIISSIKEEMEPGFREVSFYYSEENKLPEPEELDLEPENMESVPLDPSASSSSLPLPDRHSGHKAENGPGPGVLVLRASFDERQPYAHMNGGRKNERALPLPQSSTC

A word on the residual activity: it is the signal under treatment as a percentage of the control signal. On to `Cc1cc(Nc2nc(-c3ccccc3)nc3ccccc23)n[nH]1`, for which the residual activity in [1] was found to be 96%; in assay [2] it was 78%; in assay [3] it was 20%; in assay [4], 1%; in assay [5] it was 102%; in assay [6], 72%. The residual activity in assay [7] came to 78%; in assay [8], 51%; in assay [9], 16%.
